Measured values taken from PubChem BioAssay (Tox21).
A number with no mark means an inactive call. Calls of active or inactive are those of the source. The call rests on the fitted dose curve; in most records, active means well fitted curve in the direction sought with a large enough effect in the repeat runs; inconclusive means weak or mixed curves; inactive means flat fitted curve, though single readings scatter.

Assay: qHTS assay to test for compound auto fluorescence at 535 nm (green) in HepG2 cell free culture (AID 720686)
Settings: Cell-free medium, green autofluorescence 485/535 nm; series mostly up to 91.3 µM; fluorescence, % of fluorescein control: at the top concentration
Text: U.S. Tox21 Program National Center for Advancing Translational Sciences [NCATS] NIH Chemical Genomics Center [NCGC] U.S. Environmental Protection Agency [EPA] National Institutes of Environmental Health Sciences [NIEHS] National Toxicology Program [NTP] U.S. Food and Drug Administration [FDA] Tox21 Assay Overview: Compound auto fluorescence often interferes with screening of the compound library against various biological targets and signaling pathways. Some of these compounds may have fluorophoric properties. Such properties may interfere with the assay outputs resulting in false positives and/or negatives. To decrease such complications and ensure the compound activities are relevant in terms of biological response, the Tox21 10K compound library was screened for auto fluorescence. From the fluorophores used as reporter signals in our screening assays, the auto fluorescence equivalencies of compounds against three fluorophores have been evaluated: Triamterene, Fluorescein and Rose Bengal sodium for blue, green and red fluorescence, respectively. The fluorescence intensities were measured using Excitation/Emission wavelengths at 405/460nm, 485/535nm and 540/590nm for blue, green and red labels, respectively. This assay includes the green fluorescence data.
Tox21 Assay Protocol Summary: 5 uL of culture medium (MEM containing 10% FBS) per well was dispensed into black wall/clear bottom 1536-well plates using a Multidrop Combi Dispenser (ThermoFisher Scientific, Waltham, MA). After 23 nL compound or DMSO vehicle was transferred into assay plate by a pintool work station (Kalypsys, San Diego, CA), fluorescence intensities in the assay plates were measured by an Envision (PerkinElmer, Shelton, CT) plate reader using three labels for measuring blue, green and red fluorescence at […] 460, 535 and 590nm respectively.
On the % scale 0 is the no-effect control and ±100 the full control effect.

Row | Structure (SMILES) | fluorescence, % of fluorescein control | outcome
1 | CCCCCCCCCCCC(=O)[O][Sn]([CH2]CCC)([CH2]CCC)[O]C(=O)CCCCCCCCCCC | -0.0166% [at 46 µM] | –
2 | Nc1ccc(S(=O)(=O)O)cc1 | 0.0551% | –
3 | C[C@@H]1C[C@H]2[C@@H]3CCC4=CC(=O)C=C[C@]4(C)[C@@]3(F)[C@@H](O)C[C@]2(C)[C@@]1(O)C(=O)CO | 0.0411% [at 95.7 µM] | –
4 | CO[C@H]1C=CO[C@@]2(C)Oc3c(C)c(O)c4c(O)c(c5c(c4c3C2=O)=NC2(CCN(CC(C)C)CC2)N=5)NC(=O)/C(C)=C\C=C/[C@H](C)[C@H](O)[C@@H](C)[C@@H](O)[C@@H](C)[C@H](OC(C)=O)[C@@H]1C | – | inactive
5 | CCC(=O)Oc1ccc(/C(CC)=C(\CC)c2ccc(OC(=O)CC)cc2)cc1 | -0.173% | –
6 | C[C@]12CCC(=O)C=C1C=C[C@@H]1[C@@H]2CC[C@@]2(C)[C@H]1CC[C@@]21CCC(=O)O1 | 0.0056% [at 46 µM] | –
7 | O=S(=O)(c1ccccc1)c1ccc(Cl)cc1 | -0.0306% | –
8 | CCOC(=O)OCC | 0.0638% [at 95.7 µM] | –
9 | Nc1nc(Cl)nc2c1ncn2[C@@H]1O[C@H](CO)[C@@H](O)[C@@H]1F | -0.212% [at 46 µM] | –
10 | CC[C@H](NC(=O)c1cc(F)ccc1NS(=O)(=O)c1cccc2cccnc12)c1ccccc1 | -0.0806% | –
11 | CCNC(=O)N1CCN(CCCC(c2ccc(F)cc2)c2ccc(F)cc2)CC1 | -0.0924% [at 46 µM] | –
12 | CCc1nn(CCCN2CCN(c3cccc(Cl)c3)CC2)c(=O)n1CCOc1ccccc1 | – | inactive
13 | CC(C)(C)C(=O)C(Oc1ccc(Cl)cc1)n1ccnc1 (stereo not given) | 0.953% [at 46 µM] | –
14 | CN(C)C(=O)Nc1ccc(Oc2ccc(Cl)cc2)cc1 | 0.039% | –
15 | CCCCC/C(=C\c1ccccc1)CO | 0.041% [at 95.7 µM] | –
16 | CC(=O)Nc1ccccc1C | -0.0381% [at 95.7 µM] | –
17 | NC(=O)N(O)[C@@H]1COc2cc(OCc3ccccc3)ccc21 | 0.031% | –
18 | Nc1ccc(C(=O)OCCCOC(=O)c2ccc(N)cc2)cc1 | 0.016% | –
19 | C/C=C(\C)C(=O)OCCC(C)CCC=C(C)C (stereo not given) | 0.0046% | –
20 | O=C1NCCN1 | 0.0061% | –

Row | Structure (SMILES) | fluorescence, % of fluorescein control | outcome
21 | CCCCC(CC)COC(=O)COc1ccc(Cl)cc1C (stereo not given) | 0.0767% | –
22 | CCC1(C)CC(=O)NC1=O (stereo not given) | -0.0137% [at 46 µM] | –
23 | CN(C)CCOC1=Cc2ccccc2Sc2ccc(Cl)cc21 | 0.0067% [at 46 µM] | –
24 | CC(C)C(OC(=O)c1ccccc1)C(C)(C)COC(=O)c1ccccc1 (stereo not given) | 0.143% | –
25 | CC(C)CCCCCCOC(=O)CCCCC(=O)OCCCCCCC(C)C | 0.0102% | –
26 | CCN(CC)CCNC(=O)c1ccc(NC(C)=O)cc1 | -0.0195% [at 46 µM] | –
27 | O=C(C(=O)c1ccccc1)c1ccccc1 | -0.0117% | –
28 | CCCc1c(OCCCOc2ccc(OCC(=O)O)cc2)ccc(C(C)=O)c1O | -0.0391% | –
29 | CCC(C)(O)CCC=C(C)C (stereo not given) | -0.0157% | –
30 | C=CC(C)(O)CCCC(C)CCCC(C)CCCC(C)C (stereo not given) | 0.008% | –
31 | CNC(=S)NC | 0.142% | –
32 | Fc1c(F)c(F)c(Br)c(F)c1F | -0.104% | –
33 | CCCOC(=O)c1ccc(N)cc1 | -0.0082% [at 46 µM] | –
34 | CC1=CC(O)CC(C)(C)C1 (stereo not given) | -0.0037% | –
35 | CC(=O)[C@H]1CC[C@H]2[C@@H]3C[C@H](C)C4=CC(=O)CC[C@]4(C)[C@H]3[C@@H](O)C[C@]12C | 0.189% [at 18.6 µM] | –
36 | C/C=C/C=C/CCCCCCCO | 0.0519% | –
37 | Cc1c(C(=O)NN2CCCCC2)nn(-c2ccc(Cl)cc2Cl)c1-c1ccc(Cl)cc1 | -0.03% [at 46 µM] | –
38 | NC(=O)Nc1ccc(Cl)cc1 | 0.0352% | –
39 | OCCSc1ccccc1 | 0.0522% | –
40 | CCC(Cc1ccccc1)(C(=O)c1ccc(N2CCOCC2)cc1)N(C)C (stereo not given) | -0.0072% | –
